BAZ2B inh: qHTS Assay for Inhibitors of BAZ2B. AlphaScreen BAZ2B-H3K14Ac peptide displacement. Potency, µM (top dose mostly 114 µM), actives largely listed as inhibitors. 360,000 tested, 4.4% active. AID 504333, 2011; further: nearly all actives have a fitted effect of over 60% in size
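In this displacement format the biotinylated H3(5-23) peptide acetylated at Lys14 serves as ligand at 50 nM, with BAZ2B at 50 nM in PBS pH 7.4 containing 0.01% Tween-20. Donor and acceptor beads are 10 ug/mL final.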
G9a inh: qHTS Assay for Inhibitors of Histone Lysine Methyltransferase G9a. G9a H3K9 monomethylation, AlphaScreen, 2 h. Potency, µM (doses to about 102 µM), actives largely listed as inhibitors. 350,000 tested, 8.8% active. AID 504332, 2011; further: nearly all actives have a fitted effect of over 75% in size
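Quantitative HTS format: methyltransferase activity on a biotin-tagged H3K9 peptide is measured by AlphaScreen, using a rabbit anti-monomethyl-H3K9 antibody with streptavidin donor and anti-IgG acceptor beads. Final levels are 20 nM enzyme, 500 nM peptide, 20 uM SAM; 2 h RT.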
JMJD2A Tudor inh: qHTS Assay for Inhibitors of JMJD2A-Tudor Domain; Lysine-specific demethylase 4A (Homo sapiens), O75164; AlphaScreen JMJD2A-Tudor / H3K4me3 peptide binding; Potency, µM (highest dose often 114 µM), actives largely listed as inhibitors; 390,000 tested, 4.4% active; further: nearly all actives have a fitted effect of over 50% in size
HP1b chromo inh: HTS for Inhibitors of HP1-beta Chromodomain Interactions with Methylated Histone Tails; AlphaScreen HP1-beta / biotin-H3K9me3 peptide binding; Potency, µM (highest dose often 114 µM), most hits filed as inhibitors; 390,000 tested, 0.56% active; further: nearly all actives have a fitted effect of over 70% in size
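HP1-beta protein (50 nM final) preincubated 30 min at room temperature with biotinylated H3(1-18)K9me3 peptide (50 nM) in PBS pH 7.4, 0.01% Tween-20, then compound added for 30 min. AlphaScreen streptavidin donor/nickel chelate acceptor beads (10 ug/mL final), 30 min dark, luminescence read.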
L3MBTL1 inh: qHTS Assay for the Inhibitors of L3MBTL1; AlphaScreen L3MBTL1–H3K9me1 peptide binding; 230,000 tested, 0.66% active; Potency, µM (titrated, usually from 57.1 µM), actives largely listed as inhibitors; further: nearly all actives have a fitted effect of over 60% in size
Target sequence (Q9Y468 whole entry, looked up): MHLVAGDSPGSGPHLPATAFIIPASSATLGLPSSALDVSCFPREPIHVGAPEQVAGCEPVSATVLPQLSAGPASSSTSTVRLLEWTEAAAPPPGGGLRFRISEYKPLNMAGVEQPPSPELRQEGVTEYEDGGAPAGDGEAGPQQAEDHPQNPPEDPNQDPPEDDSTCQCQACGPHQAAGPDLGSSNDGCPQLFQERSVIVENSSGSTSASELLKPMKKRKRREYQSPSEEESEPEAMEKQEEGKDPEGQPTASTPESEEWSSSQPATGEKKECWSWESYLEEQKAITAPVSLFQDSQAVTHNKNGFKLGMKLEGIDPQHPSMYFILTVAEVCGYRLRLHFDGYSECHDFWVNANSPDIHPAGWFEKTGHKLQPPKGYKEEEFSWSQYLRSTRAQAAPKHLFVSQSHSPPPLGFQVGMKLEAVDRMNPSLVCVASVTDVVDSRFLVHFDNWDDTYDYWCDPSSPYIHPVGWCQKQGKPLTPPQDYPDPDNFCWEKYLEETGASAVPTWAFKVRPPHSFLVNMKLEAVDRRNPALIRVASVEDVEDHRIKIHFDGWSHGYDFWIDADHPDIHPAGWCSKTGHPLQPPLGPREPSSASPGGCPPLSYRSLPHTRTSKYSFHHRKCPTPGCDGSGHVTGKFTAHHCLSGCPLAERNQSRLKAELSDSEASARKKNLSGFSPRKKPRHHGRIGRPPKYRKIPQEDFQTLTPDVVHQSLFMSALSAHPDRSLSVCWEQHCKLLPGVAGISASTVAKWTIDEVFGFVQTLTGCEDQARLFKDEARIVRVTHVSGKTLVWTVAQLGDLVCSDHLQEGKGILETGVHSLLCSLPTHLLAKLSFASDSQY
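AlphaScreen proximity signal between nickel-chelate acceptor and streptavidin donor beads (final 10 ug/mL) reports binding of 50 nM L3MBTL1 to 75 nM biotin-H3 K9me1 peptide; complex incubated with compounds 30 min at room temperature; cefsulodin titration as control.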
Sfp inh: qHTS Assay for Inhibitors of Bacillus subtilis Sfp phosphopantetheinyl transferase (PPTase) | AID 1490, 2009 | Biochemical Sfp PPTase activity, qHTS | 4'-phosphopantetheinyl transferase ffp (Bacillus subtilis), Q9F4F7 | Potency, µM, actives largely listed as inhibitors | 310,000 tested, 3.5% active;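 further: the enzyme is Sfp with the accession as filed and its product quenches rhodamine fluorescence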
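After 15 min at room temperature with compound, 15 nM Sfp received 5 uM rhodamine-CoA plus 12.5 uM BHQ-2-ybbR (50 mM Hepes pH 7.6, 10 mM MgCl2). Rate came from the fluorescence difference over 30 min, ex 525/em 598 nm.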
Numbers stand for hits; . = inactive; ? = inconclusive; / = not tested or not shown; [ ] = another dose, or the depositor's remark. Most compounds without a hit are left out; they make up all but 12% or so of the library. The call rests on the fitted dose curve; in most records, active means well fitted curve in the direction sought with a large enough effect; inconclusive means small, poorly fitted or top-dose-only effect, or another doubt; inactive means no such curve, though single readings can be large; an effect the other way counts as inactive or inconclusive.

SMILES	BAZ2B inh	G9a inh	JMJD2A Tudor inh	HP1b chromo inh	L3MBTL1 inh	Sfp inh
Cc1ccc(C)c(NC(=S)c2ccccn2)c1	20µM	?	79µM	6.3µM	?	.
CC(C)(C)c1ccc(OCC(=O)Nc2ccncc2)cc1	.	.	.	.	.	.
CCOc1ccc(CNC(=O)c2ccc3c(c2)c(C)c(C)n3C)cc1	40µM	.	?	.	/	/
CCn1c2ccccc2c2cc(CN3CCN(Cc4ccccc4F)CC3)ccc21	16µM	2µM	4µM	?	/	/
CC(C)C[C@@H](CNCC(=O)[C@H](CC(C)C)NC(=O)c1[nH]cnc1C(=O)N[C@@H](C)CN)NC(=O)c1nc[nH]c1C(=O)N[C@@H](C)C(=O)O	/	/	.	.	/	/
CCN(CC(=O)Nc1ccc(NC(C)=O)cc1)C(=O)Cc1ccc(Cl)c(Cl)c1	.	?	.	.	/	.
CCn1nc(C(=O)Nc2cc(Cl)ccc2-n2cncn2)c2ccccc2c1=O	.	?	.	.	.	/
CN(Cc1ccccc1)C(=O)COC(=O)/C=C/c1ccco1	/	35µM	?	?	/	35µM
CCOc1ccc(N2C(=O)CN(C)C2=S)cc1	.	.	.	.	.	.
COc1ccc(-c2nnc3ccc(SCC(=O)Nc4cc(C)on4)nn23)cc1	/	56µM	/	/	/	.
COC(=O)c1cc2sc(Cl)cc2n1Cc1nc(-c2ccccc2)oc1C	.	.	.	.	/	79.4µM
O=C(CCCSc1nc2ccccc2[nH]1)NCc1ccccc1Cl	.	35µM	.	?	.	.
Cc1n[nH]c(=O)c2c(NC(=O)CSc3ccccc3Cl)oc(C)c12	.	32µM	.	.	.	/
O=C(CSc1nnc(-c2ccco2)o1)c1ccc(F)c(F)c1	.	.	.	.	.	.
Cc1cc(C)cc(NC(=O)CN(c2cc(C(F)(F)F)ccc2Cl)S(=O)(=O)c2ccccc2)c1	.	.	.	.	/	/
COc1cccc(C(=O)NC(c2ccc(Cl)cc2)c2cc(Cl)c3cccnc3c2O)c1 (stereo not drawn)	.	.	.	.	/	/
CCC1CCCCN1CCCNC(=O)c1ccc2c(c1)c(C)c(C)n2CC (stereo not drawn)	?	?	?	.	/	.
CC(C)(C)c1ccc(OCCCNCc2ccccc2)cc1	?	10µM	3.5µM	?	.	.
Cc1ccc(Nc2nnc(SCc3cc(=O)n4ccsc4n3)s2)c(C)c1	.	35.5µM	.	.	.	.
O=C(CSc1ccc(-c2ccco2)nn1)N1CCCC1	.	?	.	.	/	50µM
Cc1cc(C(=O)Nc2ncn(Cc3ccc(F)cc3)n2)ccc1[N+](=O)[O-]	?	.	.	.	/	.
CCOc1nc(Nc2ccc(F)cc2)nc(N2CCN(c3ccc(OC)cc3)CC2)n1	.	?	.	.	/	.
O=C(Nc1ccc(N2CCOCC2)cc1)c1ccc2nc(-c3ccco3)c(-c3ccco3)nc2c1	.	?	.	.	.	.
O=C(NC1CC1)c1ccc2nc(-c3ccco3)c(-c3ccco3)nc2c1	/	/	20µM	22µM	/	/
CC1CCCN(c2nc(NCc3ccco3)nc(N)c2[N+](=O)[O-])C1 (stereo not drawn)	50µM	?	?	?	.	.
SMILES	BAZ2B inh	G9a inh	JMJD2A Tudor inh	HP1b chromo inh	L3MBTL1 inh	Sfp inh
COc1ccc(/C=N/NC(=O)COc2ccc3ccccc3c2)c(C(=O)O)c1OC	.	.	50µM	.	.	.
CCC(C)N(C(=O)CN1C(=O)NC2(CCc3ccccc32)C1=O)C1CCS(=O)(=O)C1 (stereo not drawn)	.	?	.	.	.	/
COc1cccc(Nc2ccc(-n3ccnc3)nn2)c1	.	.	.	.	.	.
COCCNc1nc(=S)[nH]c2cc(OC)c(OC)cc12	.	35µM	?	.	.	.
Cc1ccc(-c2nnc(SCC(=O)NCC3CCCO3)n2C)cc1 (stereo not drawn)	.	.	.	.	/	.
COc1ccc(CNc2nc(-c3cccnc3)nc3ccccc23)c(OC)c1	/	.[0.501 µM]	/	/	/	.
COc1ccc(-n2ccc(=O)c(C(=O)Nc3ccc(S(=O)(=O)Nc4nccs4)cc3)n2)cc1	?	?	56µM	.	/	.
Cc1nc(C)c(-c2csc(Nc3ccc(N)cc3)n2)s1	28µM	40µM	50µM	?	.	.
CC(=O)Nc1nc2ccccc2n1CCOc1ccccc1	.	.	.	.	.[11.4 µM]	.
CCOC(=O)c1nc2cc3n(c(C)c-2c1C)C(C)C(C)=C3C (stereo not drawn)	.	.[12.7 µM]	.	.	.	.
CCNC(=O)C1CCN(S(=O)(=O)c2ccc(F)cc2)CC1	.	.	25µM	.	.	.
COc1ccc(NC(=O)CCNC(=O)c2ccco2)cc1S(=O)(=O)N(C)C	.	.	.	.	/	.
O=C(NCC(c1ccco1)S(=O)(=O)c1cccs1)c1c(F)cccc1F (stereo not drawn)	.	.	.	.	/	/
COc1ccccc1N1CCN(/N=C/C=C\c2ccco2)CC1	50.1µM	35.5µM	56.2µM	.	.	79.4µM
Nc1ccc2nc(C3CCCCC3)[nH]c2c1	56.2µM	?	.	.	.	.
Cc1cc(C)nc(SC2CC(=O)N(c3ccc(Br)cc3)C2=O)n1 (stereo not drawn)	.	39.8µM	.	.	/	.
O=C(CCl)c1ccc(Cc2ncc(C(F)(F)F)cc2Cl)s1	?	?	79µM	.	.	.
Cc1ccc(Cn2ncn(-c3ccccc3)c2=O)cc1	.	.	.	.	.	.
Cc1ccc(C(=O)NC2=NCCS2)cc1	?	.[12.7 µM]	/	/	/	.
CN(C)c1ccc(N=Nc2ccccc2C(=O)OCC(=O)NC2CCCC2)cc1	12.6µM	11.2µM	31.6µM	.	?	.
Cc1cc(C)c2c(CC(=O)Nc3cc(C(F)(F)F)ccc3Cl)coc2c1	.	.	.	.	/	/
COc1cc(/C=C(\C#N)C(=O)NCc2ccccc2)ccc1OCc1ccc(C(=O)O)cc1	.	.	.[11.4 µM]	.	.	.
Cc1ccc(C)c(/C=C/C(=O)c2ccccc(=O)c2O)c1	56µM	45µM	?	.	.	?
CCOC(=O)C1CCN(C(c2ccc(SC)cc2)c2c(O)cc(C)n(Cc3ccco3)c2=O)CC1 (stereo not drawn)	.	?	56µM	.	/	/
COc1ccccc1OCC(=O)N1CCN(S(=O)(=O)c2ccc(Cl)cc2)CC1	.	44.7µM	.	.	.	/
